In PubChem BioAssay (NCI) one finds growth inhibition data, which are given here for 10 compounds.

The panel holds about 79,000 compounds, 15% with a hit somewhere; the sample as a whole holds those more often. Unmarked numbers belong to inactive results. Activity calls are given as the source filed them. Cut-off read from the data, not from the text of the source: active = growth inhibition above about 70%; inactive = the rest.

Test [1] can be described thus: NCI Yeast Anticancer Drug Screen. Data for the rad50 strain (AID 155).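 Note: 0% = growth of vehicle-only cultures of the same strain.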 The following applies: S. cerevisiae rad50 strain growth inhibition, stronger effect = higher value. An outline of the steps:
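Relative growth inhibition (compound vs vehicle) was measured in yeast with a defined repair-gene alteration.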

A short description of test [2]: NCI Yeast Anticancer Drug Screen. Data for the mec2-1 strain (AID 157). The following applies: S. cerevisiae mec2-1 strain, stronger effect = higher value. The method, boiled down: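 Each compound was tested on mec2-1 yeast, a strain altered in DNA damage repair or cell cycle control. Growth inhibition is reported relative to vehicle.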
A short description of test [3]: NCI Yeast Anticancer Drug Screen. Data for the sgs1 mgt1 strain (AID 161).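 Note: 0% = growth of cultures given vehicle only.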 The following applies: S. cerevisiae sgs1 mgt1 strain, stronger effect = higher value. The method, boiled down:
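Genetically altered yeast, compound exposure, growth inhibition relative to vehicle.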

Test [4] is described as follows: NCI Yeast Anticancer Drug Screen. Data for the cln2 rad14 strain (AID 165).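 Note: 0% = growth equal to vehicle treated cultures.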 The note with it: S. cerevisiae cln2 rad14 strain, stronger effect = higher value. An outline of the steps: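 Test compounds were added to cln2 rad14 yeast cultures; inhibition of growth was then determined by comparison with vehicle treatment.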
A short description of test [5]: NCI Yeast Anticancer Drug Screen. Data for the bub3 strain (AID 167). The note with it: S. cerevisiae bub3 mutant strain, stronger effect = higher value. The method, boiled down: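 Screening used yeast with an engineered genetic alteration affecting cell cycle control. Compound-exposed cultures were compared with vehicle cultures, and reduced growth was taken as inhibition.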

The nature of test [6]: NCI Yeast Anticancer Drug Screen. Data for the mlh1 rad18 strain (AID 175). The following applies: S. cerevisiae mlh1 rad18 strain growth inhibition, stronger effect = higher value. The method, boiled down: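 Inhibition values reflect reduced growth of mutant yeast versus vehicle-treated controls following compound exposure; the mutations affect DNA damage repair.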
Where [7] appears, read: at 5.0 µM (retest, dose inferred, filed as 0.5).
Where [8] appears, read: at 50.0 µM (retest, dose inferred, filed as 5.0).

In the case of `CC(C)[C@H](N)C(=O)NCCNC(=O)[C@@H](N)C(C)C`, the growth inhibition is 90% (active) in test [1] (setting [7]); 99% (active) in test [1] (setting [8]); -24.6% in test [1] (at 50.0 µM); 66% in test [2] (setting [7]); 99% (active) in test [2] (setting [8]); -4.9% in test [2] (at 50.0 µM). The growth inhibition is 62% in test [3] (setting [7]); 99% (active) in test [3] (setting [8]); -14.2% in test [3] (at 50.0 µM); 89% (active) in test [4] (setting [7]); 99% (active) in test [4] (setting [8]); 17.2% in test [4] (at 50.0 µM). Also, the growth inhibition in test [5] (setting [7]) was 93% (active); in test [5] (setting [8]) it was 100% (active); in test [5] (at 50.0 µM) it was 37.1%; in test [6] (setting [7]), 89% (active); in test [6] (setting [8]), 99% (active); in test [6] (at 50.0 µM) it was 4.4%.

With `CC/S(=N\S(=O)(=O)c1ccc(C)cc1)c1cccc[n+]1[O-]` (stereo not given), the growth inhibition in test [1] (setting [7]) is 83% (active); in test [1] (setting [8]), 97% (active); in test [1] (at 50.0 µM) it was 96.1% (active); in test [2] (setting [7]), 82% (active); in test [2] (setting [8]), 99% (active); in test [2] (at 50.0 µM) it was 96.7% (active). Also, the growth inhibition in test [3] (setting [7]) was 79% (active); in test [3] (setting [8]), 98% (active); in test [3] (at 50.0 µM), 98% (active); in test [4] (setting [7]) it was 51%; in test [4] (setting [8]) it was 98% (active); in test [4] (at 50.0 µM) it was 91.2% (active). Further, the growth inhibition is 85% (active) in test [5] (setting [7]); 98% (active) in test [5] (setting [8]); 96.3% (active) in test [5] (at 50.0 µM); 87% (active) in test [6] (setting [7]); 98% (active) in test [6] (setting [8]); 95.4% (active) in test [6] (at 50.0 µM).

Take `COc1ccc(CSC2=C(C#N)C(=O)NC3(CCCCC3)S2)cc1`: the growth inhibition in test [1] (setting [7]) was 23%; in test [1] (setting [8]), 11%; in test [1] (at 50.0 µM), 3.6%; in test [2] (setting [7]), -1%; in test [2] (setting [8]) it was 4%; in test [2] (at 50.0 µM), 2.25%. The growth inhibition in test [3] (setting [7]) was 23%; in test [3] (setting [8]), 14%; in test [3] (at 50.0 µM), 6.2%; in test [4] (setting [7]), -1%; in test [4] (setting [8]), 16%; in test [4] (at 50.0 µM) it was 28.5%. The growth inhibition was 6% in test [5] (setting [7]); 6% in test [5] (setting [8]); -13.2% in test [5] (at 50.0 µM); 18% in test [6] (setting [7]); -2% in test [6] (setting [8]); 7.75% in test [6] (at 50.0 µM).

In the case of `OCc1c2c(cc3c1CC1(C3)Cc3cc4c(c(CO)c3C1)CCC4)CCC2`, the growth inhibition is 30% in test [1] (setting [7]); 94% (active) in test [1] (setting [8]); 8.5% in test [1] (at 50.0 µM); 19% in test [2] (setting [7]); 97% (active) in test [2] (setting [8]); 24.3% in test [2] (at 50.0 µM). Besides, the growth inhibition in test [3] (setting [7]) was 22%; in test [3] (setting [8]) it was 98% (active); in test [3] (at 50.0 µM), 27.1%; in test [4] (setting [7]) it was 10%; in test [4] (setting [8]), 97% (active); in test [4] (at 50.0 µM), 46.4%. Besides, the growth inhibition in test [5] (setting [7]) is 18%; in test [5] (setting [8]), 97% (active); in test [5] (at 50.0 µM), 52.8%; in test [6] (setting [7]), 27%; in test [6] (setting [8]), 94% (active); in test [6] (at 50.0 µM), 27.4%.

Turning to `CNc1nc(N)nc(N(C)c2ccc(Br)cc2)c1N=O`, the growth inhibition in test [1] (setting [7]) was 22%; in test [1] (setting [8]), 71% (active); in test [1] (at 50.0 µM), 68.2%; in test [2] (setting [7]) it was 40%; in test [2] (setting [8]), 58%; in test [2] (at 50.0 µM), 12.3%. The growth inhibition is 11% in test [3] (setting [7]); 32% in test [3] (setting [8]); 17.6% in test [3] (at 50.0 µM); 16% in test [4] (setting [7]); 33% in test [4] (setting [8]); -30.7% in test [4] (at 50.0 µM). Further, the growth inhibition is 20% in test [5] (setting [7]); 64% in test [5] (setting [8]); 21.2% in test [5] (at 50.0 µM); 36% in test [6] (setting [7]); 79% (active) in test [6] (setting [8]); 43.9% in test [6] (at 50.0 µM).

In the case of `CCOC(=O)C(NC(C)=O)[CH](c1ccc(OC)cc1)[Sn]([c]1ccccc1)([c]1ccccc1)[c]1ccccc1` (stereo not given), the growth inhibition was 99% (active) in test [1] (setting [7]); 99% (active) in test [1] (setting [8]); 48.6% in test [1] (at 50.0 µM); 99% (active) in test [2] (setting [7]); 99% (active) in test [2] (setting [8]); 58.1% in test [2] (at 50.0 µM). The growth inhibition was 99% (active) in test [3] (setting [7]); 99% (active) in test [3] (setting [8]); 48.2% in test [3] (at 50.0 µM); 98% (active) in test [4] (setting [7]); 99% (active) in test [4] (setting [8]); 99% (active) in test [4] (at 50.0 µM). The growth inhibition in test [5] (setting [7]) is 99% (active); in test [5] (setting [8]), 98% (active); in test [5] (at 50.0 µM), 47.4%; in test [6] (setting [7]) it was 99% (active); in test [6] (setting [8]), 99% (active); in test [6] (at 50.0 µM) it was 85.4% (active).

For the compound `COc1cccc2c1OC(c1cccc3ccccc13)C([N+](=O)[O-])=C2` (stereo not given), the growth inhibition in test [1] (setting [7]) was 49%; in test [1] (setting [8]), 75% (active); in test [1] (at 50.0 µM) it was 62.3%; in test [2] (setting [7]) it was 32%; in test [2] (setting [8]), 67%; in test [2] (at 50.0 µM) it was 62.1%. The growth inhibition is 39% in test [3] (setting [7]); 70% (active) in test [3] (setting [8]); 61.4% in test [3] (at 50.0 µM); 22% in test [4] (setting [7]); 62% in test [4] (setting [8]); 47% in test [4] (at 50.0 µM). The growth inhibition in test [5] (setting [7]) was 47%; in test [5] (setting [8]), 74% (active); in test [5] (at 50.0 µM), 54.8%; in test [6] (setting [7]), 49%; in test [6] (setting [8]), 81% (active); in test [6] (at 50.0 µM), 58.8%.

For `O=S(=O)(Nc1ccccc1)c1ccccc1C(O)(c1ccccc1)c1ccccc1`, the growth inhibition in test [1] (setting [7]) is 6%; in test [1] (setting [8]), 71% (active); in test [1] (at 50.0 µM) it was 93.6% (active); in test [2] (setting [7]), -15%; in test [2] (setting [8]), 94% (active); in test [2] (at 50.0 µM), 73.1% (active). In addition, the growth inhibition in test [3] (setting [7]) was -179%; in test [3] (setting [8]) it was 48%; in test [3] (at 50.0 µM), 92.1% (active); in test [4] (setting [7]) it was -2%; in test [4] (setting [8]), 82% (active); in test [4] (at 50.0 µM), 85.2% (active). For the same compound, the growth inhibition in test [5] (setting [7]) is 15%; in test [5] (setting [8]), 96% (active); in test [5] (at 50.0 µM), 81.2% (active); in test [6] (setting [7]), -21%; in test [6] (setting [8]), 92% (active); in test [6] (at 50.0 µM) it was 95.5% (active).

For `Clc1ccc(SSN2CCOCC2)cc1`, the growth inhibition in test [1] (setting [7]) was 7%; in test [1] (setting [8]) it was 84% (active); in test [1] (at 50.0 µM), 98.5% (active); in test [2] (setting [7]), -2%; in test [2] (setting [8]), 80% (active); in test [2] (at 50.0 µM), 98.9% (active). In addition, the growth inhibition in test [3] (setting [7]) is 1%; in test [3] (setting [8]) it was 98% (active); in test [3] (at 50.0 µM), 98.9% (active); in test [4] (setting [7]) it was -2%; in test [4] (setting [8]), 40%; in test [4] (at 50.0 µM) it was 61.3%. The growth inhibition in test [5] (setting [7]) was 4%; in test [5] (setting [8]), 92% (active); in test [5] (at 50.0 µM), 98.5% (active); in test [6] (setting [7]), 0%; in test [6] (setting [8]), 96% (active); in test [6] (at 50.0 µM), 97.2% (active).

Take `CCCCCNC(=O)C1C(=O)N(CCCCC)C(=O)/C1=N\N` (stereo not given): the growth inhibition was -1% in test [1] (setting [7]); -1% in test [1] (setting [8]); -5% in test [1] (at 50.0 µM); -3% in test [2] (setting [7]); 2% in test [2] (setting [8]); 29.8% in test [2] (at 50.0 µM). In addition, the growth inhibition in test [3] (setting [7]) is 2%; in test [3] (setting [8]) it was 3%; in test [3] (at 50.0 µM), 1.7%; in test [4] (setting [7]) it was 1%; in test [4] (setting [8]) it was -3%; in test [4] (at 50.0 µM), 79.7% (active). Also, the growth inhibition in test [5] (setting [7]) is 5%; in test [5] (setting [8]), -3%; in test [5] (at 50.0 µM), 30.8%; in test [6] (setting [7]), -1%; in test [6] (setting [8]) it was -4%; in test [6] (at 50.0 µM), -13.5%.
